Screening results: PubChem BioAssay, National Center for Advancing Translational Sciences (NCATS)
PMP22 txn = modulators of PMP22 gene transcription in S16 Schwann cells | AID 1508649 | actives 2% (n = 43,000) | S16 Pmp22-F2sN Schwann cells, FLuc/NLuc coincidence luminescence, 24 h | Potency, µM (top dose mostly 57.5 µM), without a hit: at the highest dose activity change, negative = inhibition, most hits filed as inhibitors; active = clear falling dose curves in both reporters; inconclusive = both reporters move, but less clearly or upward; inactive = either reporter flat; the % is the NLuc reporter signal
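Transcriptional readout in edited S16(c9) cells: two luciferases reported from the Pmp22 locus, measured in turn after 24 h compound incubation.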
p53null 39C kill = kills p53 null cells at the nonpermissive temperature | H1299 p53-null (neo) cells, 39C, ATPlite viability, 24 h | Potency, µM (top dose mostly 46.1 µM), for inactives: top-dose activity, negative = cell killing, most hits filed as cytotoxic | actives 0.97% (n = 55,000);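 note: 0% = DMSO only and -100% = full killing by 100 µM tamoxifen; nearly all actives have a fitted effect of over 50% in size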
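H1299 lung cancer cells, p53-null (H1299-neo) or expressing p53 A138V (H1299-p53A138V), were plated overnight at 37C, then exposed to compounds at up to 46 uM for 24 hr at 39C. Viability was read by ATP-based luminescence.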
pS6 MEF inh = mTORC1 pathway inhibition measured by phospho-rpS6; Tsc2-/- p53-/- MEF, phospho-rpS6 immunofluorescence/PI, 24 h; Potency, µM (titrated, usually from 38.3 µM), for the others: at the top dose activity change, negative = inhibition, hits mostly inhibitors; actives 0.78% (n = 44,000); AID 493208;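 note: plate controls were DMSO for no effect and rapamycin for full effect; nearly all actives have a fitted effect of over 50% in size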
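Immunofluorescence of rpS6 phosphorylation in Tsc2-/-, p53-/- MEFs after 24 h compound exposure, normalized to propidium iodide signal. Activity is expressed as % positive cells, thresholded with 7.5 nM rapamycin.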
S16 viability = S16 Schwann cell cytotoxicity; S16 Pmp22-F2sN Schwann cells viability, CellTiter-Glo, 24 h; Potency, µM (top dose mostly 57.5 µM), inactives show at the top dose activity change, negative = cytotoxicity, hits mostly cytotoxic; actives 0.48% (n = 43,000); note: nearly all actives have a fitted effect of over 65% in size
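S16 Pmp22-F2sN Schwann cells (500-1,000/well) in phenol-red-free DMEM with 10% FBS received 23 nL compound by pin tool for 24 h at 37 °C. Viability was then read as CellTiter-Glo luminescence after 15 min at room temperature.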
OvCa metastasis = ovarian cancer metastasis inhibition, 3D TME model | SKOV3ip1-GFP adhesion/invasion on 3D omental model, fluorescence | Potency, µM (titrated, usually from 45.8 µM), inactives show at the highest dose activity change, negative = inhibition, hits mostly inhibitors | actives 0.1% (n = 46,000) | AID 1963576;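 note: plate controls were DMSO wells for no effect and tomatine positive control wells for full effect; nearly all actives have a fitted effect of over 65% in size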
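Adhesion/invasion was scored as fixed GFP-labeled SKOV3ip1 cell counts (488/509 nm), normalized to DMSO and tomatine controls. Cancer cells in serum-free medium, with four compound doses (0.36-46 umol/L), sat 2 hr at RT then 16 hr at 37 C on a 48 hr fibroblast/mesothelial/ECM culture.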
p53null 32C tox = selectivity test: cytotoxicity in p53 null cells, permissive temperature. Potency, µM (titrated, usually from 46.1 µM), inactives show at the highest dose activity change, negative = cytotoxicity, actives largely listed as cytotoxic. actives 0.62% (n = 55,000). H1299-neo p53 null cells, ATP luminescence, 24 h, 32C;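 note: 0% = DMSO only and -100% = full killing by 100 µM tamoxifen; nearly all actives have a fitted effect of over 55% in size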
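We seeded p53-null H1299-neo cells, incubated them overnight at 37C, and added compounds across a range up to 46 uM. After 24 hours at 32C, ATP reagent was applied for 20 min at room temperature and luminescence recorded.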
Starred values were filed as active, the others as inactive; i = inactive; u = inconclusive; x = no result given. Rows were chosen to be rich in hits. Some 3.1% of all compounds tested hit in one or more screens of this group. Unless noted, calls come from the whole dose curve; as a rule, active = well fitted curve in the direction sought with a large enough effect; inconclusive = small, poorly fitted or top-dose-only effect, or another doubt; inactive = no such curve, though single readings can be large; an effect the other way counts as inactive or inconclusive. Unless noted, % is set by controls: 0 for no effect and ±100 for the full control effect; potency is the fitted concentration of half-maximal effect.

SMILES | PMP22 txn | p53null 39C kill | pS6 MEF inh | S16 viability | OvCa metastasis | p53null 32C tox
Cc1cc(C)cc(NC(=O)c2cnn(-c3ccc(C)c(C)c3)c2C2CCNCC2)c1 | u | -10% | 7.4µM* | u | i | 19%
Nc1ccc2nc(-c3cccs3)[nH]c2c1 | x | -20% | x | x | x | u
O=C(COc1ccc(Cl)cc1)Nc1ccccc1C(=O)OCc1cc(=O)n2ccsc2n1 | -51% | 23% | 0% | -3% | 5% | 6%
Cc1ccc(-c2nc3n(n2)Cc2ccccc2-3)cc1 | x | u | x | x | x | 8.9µM*
Cc1ccc(S(=O)(=O)C(CNS(=O)(=O)c2ccc(F)c(C)c2)c2cccs2)cc1 (stereo not given) | u | 18% | -4% | 25µM* | 14% | 9%
NC1=N[C@@]2(c3cc(NC(=O)c4ccc(F)cn4)ccc3F)COC[C@@H]2CS1 | x | x | x | x | -4% | x
O=c1c(-c2ccc(O)cc2)coc2cc(OC3O[C@H](CO)[C@H](O)[C@H](O)[C@H]3O)cc(O)c12 (stereo not given in full) | x | x | x | x | -38% | x
CCOc1ccc(S(=O)(=O)NCC(c2cccs2)S(=O)(=O)c2ccc(C)cc2)cc1 (stereo not given) | u | 14% | u | u | u | 19%
COc1ccccc1-c1noc(-c2ccc(N3CCN(C)CC3)c([N+](=O)[O-])c2)n1 | u | -28% | 0% | -6% | i | -16%
Cc1nn(-c2ccccc2)c2c1N(CCCC(=O)NCc1ccc(OC(C)C)cc1)C(=O)CS2 | u | -13% | 0% | 10µM* | u | -7%
CCOC(=O)c1ccc(NC(=O)c2oc3ccc4c(c3c2C)C(=O)CC(C)(CC)O4)cc1 (stereo not given) | u | 3.2µM* | -6% | 2% | -4% | u
O=C(NCCCNc1nc(Nc2cccc(NC(=O)N3CCCC3)c2)ncc1I)c1cccs1 | x | x | x | x | -1% | x
O=C(Nc1cccc(C(F)(F)F)c1)c1cnn(-c2cccc(F)c2)c1C1CCNCC1 | -7% | -3% | 18µM* | -26% | i | 0%
O=C(CSc1nccn1Cc1ccc(Cl)cc1)Nc1nc2ccccc2s1 | 2% | 14µM* | -20% | 10% | -9% | 52%
CCCOCc1cc(CN2CCN(c3cccc(Cl)c3)CC2)c(O)c2ncccc12 | u | 0.32µM* | u | u | u | -24%
O=C(Cn1c(=O)c2ccccc2n(CC(=O)Nc2ccc(Cl)cc2)c1=O)NCCc1ccccc1 | -5% | -10% | 16µM* | -21% | -13% | -18%
Cc1ccc(Cl)cc1N1CCN(C(=O)C2CCN(Cc3nc(-c4cccc(Cl)c4)oc3C)CC2)CC1 | u | 25µM* | 2% | u | -6% | 0%
CC(=O)OCC(=O)[C@@]12N=C(C)O[C@H]1C[C@H]1[C@@H]3CCC4=CC(=O)C=C[C@]4(C)[C@@H]3[C@@H](O)C[C@@]12C | x | x | x | x | 17% | x
Cc1ccn(-c2ccc(-c3ncco3)cc2)c(=O)c1-c1ccc2nc(N)ncc2c1 | x | x | x | x | -18% | x
COc1ccc2oc(-c3ccc(C)c(NC(=O)c4ccc5c(c4)OCCO5)c3)nc2c1 | -14% | -11% | u | 6% | -17% | -12%
CC(=O)c1cccc(NC(=O)c2cc(-c3ccc4c(c3)OCCO4)on2)c1 | 7% | 3.2µM* | -16% | 3% | i | 2µM*
CCOC(=O)c1c(C)oc2c(Cl)cc(NS(=O)(=O)c3ccc(Cl)c(C)c3)cc12 | u | 5µM* | -25% | 7% | u | 58%
Cc1ccc(NC(=O)CSc2nc(-c3ccc(F)cc3)nc3c2Cc2c(CO)cnc(C)c2O3)cc1C | 9% | u | -1% | 0% | 13% | -7%
Cc1[nH]c2ccccc2c1CCNCc1ccc(C=CC(=O)NO)cc1 | x | x | x | x | 17% | x
CC(C)(C)c1nc2c3cc[nH]c(=O)c3c3cc(F)ccc3c2[nH]1 | x | x | x | x | 5% | x
SMILES | PMP22 txn | p53null 39C kill | pS6 MEF inh | S16 viability | OvCa metastasis | p53null 32C tox
COc1ccccc1Nc1nn2c(=O)c3ccc(C(=O)N4CCC(C)CC4)cc3nc2s1 | u | 24% | -1% | 5% | -8% | -8%
COc1ccccc1N1CCN(c2ncc3c(n2)CCN(Cc2ccccc2F)C3)CC1 | 0% | 1% | 7% | -3% | -2% | -2%
CCOc1ccc(-c2cc(C(=O)N3CCN(c4ccc(C)cc4)C(C)C3)c3ccccc3n2)cc1 (stereo not given) | -6% | u | -6% | 0% | 4% | 13µM*
CCOc1ccc2c(c1)c(=O)c(S(=O)(=O)c1ccc(Cl)cc1)cn2Cc1ccccc1C | -8% | 1% | -17% | 11% | i | 0%
Cc1cc(OCCn2c(C3CC(=O)N(Cc4ccc(F)cc4)C3)nc3ccccc32)ccc1Cl (stereo not given) | u | -4% | 2% | -2% | u | -11%
Cc1ccc(C(=O)CC2(O)C(=O)N(Cc3ccccc3)c3ccccc32)c(C)c1 (stereo not given) | -27% | 25% | 18µM* | u | 6% | 34%
CCOc1cccc(NC(=O)C2CC(=O)N(C)C(=Nc3cccc(OC)c3)S2)c1 (stereo not given) | -18% | u | -12% | 23% | 3% | u
Cc1cc(C)cc(NC(=O)Cn2nnc(C(=O)NCc3ccccc3Cl)c2N)c1 | u | u | -9% | -15% | u | -7%
Cn1cc(-c2cnn3c(N)c(Br)c([C@H]4CCCNC4)nc23)cn1 | x | x | x | x | 18% | x
CCSc1ncc(Cl)c(C(=O)Nc2ccccc2)n1 | x | x | x | x | x | -15%
CCCCOCc1cc(CN2CCN(c3cccc(Cl)c3)CC2)c(O)c2ncccc12 | 2.7µM* | -7% | u | u | -23% | 7%
O=C(NCc1cccc(F)c1)c1ccc(NC(=O)c2nsc3ccccc23)cc1 | -5% | 10µM* | 3% | u | -1% | u
CC(=O)NC1=C(NC2CCS(=O)(=O)C2)C(=O)c2ccccc2C1=O (stereo not given) | x | u | x | x | x | 11µM*
CO[C@H]1C(=O)[C@]2(C)[C@@H](OC)C[C@H]3OC[C@@]3(OC(C)=O)[C@H]2[C@H](OC(=O)c2ccccc2)[C@]2(O)C[C@H](OC(=O)[C@H](O)[C@@H](NC(=O)OC(C)(C)C)c3ccccc3)C(C)=C1C2(C)C | x | x | x | x | 8% | x
CCCCN(C)CC(O)Cn1cc(/C=C/C(=O)c2ccc(OCC)cc2)c2ccccc21 (stereo not given) | u | 5µM* | u | u | u | u
COc1ccc(C(=O)CC2(O)C(=O)N(Cc3ccccc3Cl)c3ccccc32)cc1 (stereo not given) | u | 9% | u | -24% | i | 26%
CC1CCN(CCNC(=O)c2ccc(Cn3c(SCc4ccccc4)nc4cccnc43)cc2)CC1 | -5% | 13µM* | -6% | u | i | u
COc1cc(C)c(Sc2cnc(NC(=O)c3ccc(CNC(C)C(C)(C)C)cc3)s2)cc1C(=O)N1CCN(C(C)=O)CC1 (stereo not given) | x | x | x | x | 19% | x
Cc1ccc(-n2nc(CO)c(C(=O)NCCCCc3ccccc3)n2)cc1C | -15% | -8% | 0% | -4% | -19% | -2%
